Screens: PubChem, The Scripps Research Institute Molecular Screening Center
Hits are enriched below; roughly 2.5% of the tested compounds scored in any of these assays.
PRMT1 FP inh – PRMT1 methyltransferase inhibitors, primary screen, biochemical, fluorescence polarization | Protein arginine N-methyltransferase 1 (Homo sapiens), Q99873 | recombinant PRMT1, activity-based probe fluorescence polarization | inhibition, % at 2.79 µM | actives 1.3% (n = 370,000);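 active means inhibition above about 21% made by adding two undisclosed values, limit read from the data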
LEDGF integ inh – blockers of LEDGF/p75-dependent integrase strand transfer – biochemical, TR-FRET, high throughput, primary screen. TR-FRET IN-LEDGF/p75 DNA integration, Eu/Cy5. inhibition, % at 3.7 µM. actives 0.64% (n = 370,000). AID 743269, 2014;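 active means inhibition above the screen-wide mean plus 3 SD, cut at about 13% in these data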;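 further: signal is the Cy5 over europium emission ratio at 671 and 618 nm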
MBD2 inh – inhibitors of MBD2 binding to methylated DNA, primary screen, biochemical, TR-FRET, DNA-binding domain, human; inhibition, % at 4.4 µM; AID 686964, 2013; MBD2 binding to methylated oligonucleotide; Methyl-CpG-binding domain protein 2 (Homo sapiens), Q9UBB5; actives 0.31% (n = 370,000); in the data active means inhibition above about 13%
UHRF1 MBD2 ctr – UHRF1 methylated DNA binding inhibitors, primary screen, counter-screen for MBD2 inhibitor project, biochemical, TR-FRET, human UHRF1, single concentration. AID 687016, 2013. inhibition, % at 4.4 µM. E3 ubiquitin-protein ligase UHRF1 (Homo sapiens), Q96T88. UHRF1 binding to methylated oligo. actives 0.75% (n = 370,000); in the data active means inhibition above about 21%;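 further: UHRF1 SRA domain binding a hemimethylated CpG hairpin DNA probe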
Target sequence (Q96T88 whole entry, looked up, the tested form may be a part): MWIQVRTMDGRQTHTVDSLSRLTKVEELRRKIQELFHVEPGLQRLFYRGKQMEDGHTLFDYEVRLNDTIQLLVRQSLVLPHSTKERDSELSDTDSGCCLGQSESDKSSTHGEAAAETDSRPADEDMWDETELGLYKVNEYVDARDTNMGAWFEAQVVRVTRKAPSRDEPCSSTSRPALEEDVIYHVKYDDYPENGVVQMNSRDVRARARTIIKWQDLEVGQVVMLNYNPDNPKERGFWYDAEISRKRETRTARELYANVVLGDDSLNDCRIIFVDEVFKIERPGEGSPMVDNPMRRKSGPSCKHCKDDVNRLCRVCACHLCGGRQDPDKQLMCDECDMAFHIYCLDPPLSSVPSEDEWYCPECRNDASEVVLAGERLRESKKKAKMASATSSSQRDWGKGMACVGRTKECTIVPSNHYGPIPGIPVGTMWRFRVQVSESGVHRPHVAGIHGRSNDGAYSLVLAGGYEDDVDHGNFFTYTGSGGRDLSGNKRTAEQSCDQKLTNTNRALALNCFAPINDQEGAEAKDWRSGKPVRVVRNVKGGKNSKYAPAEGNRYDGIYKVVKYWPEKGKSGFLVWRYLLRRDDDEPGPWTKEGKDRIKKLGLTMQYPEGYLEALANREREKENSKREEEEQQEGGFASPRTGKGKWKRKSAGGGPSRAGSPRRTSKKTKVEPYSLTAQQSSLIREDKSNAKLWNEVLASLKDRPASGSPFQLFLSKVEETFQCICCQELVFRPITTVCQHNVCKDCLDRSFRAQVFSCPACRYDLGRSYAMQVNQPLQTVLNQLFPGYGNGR
Large screens that a line does not name were inactive.

COc1ccc(OC)c(NC(=O)COC(=O)CCS(=O)(=O)c2ccc(Cl)cc2)c1	UHRF1 MBD2 ctr 21
O=C(O)c1cccc(S(=O)(=O)Nc2ccc3oc(=O)sc3c2)c1	PRMT1 FP inh 85
C[C@@H]1CN([C@@H](C)CO)C(=O)CCCn2nncc2CO[C@H]1CN(C)C(=O)C1CCCCC1	none
COc1ccc(-c2nc3c4ccccc4ccn3c2Cc2ccsc2)cc1OC	UHRF1 MBD2 ctr 21.5
CCOC(=O)CC1COc2ccccc2N1C(=O)c1cccc([N+](=O)[O-])c1 (stereo not given)	UHRF1 MBD2 ctr 40
COc1ccc(-c2nc3c4ccccc4ccn3c2Cc2cccc(Cl)c2)cc1OC	UHRF1 MBD2 ctr 23.4
Nc1c(C(=O)Nc2ccccc2F)sc2nc(-c3cccnc3)ccc12	none
O=C(Nc1ccc(S(=O)(=O)N2CCOCC2)cc1)c1ccc2c(c1)S(=O)(=O)c1ccccc1C2=O	none
Cc1c2ccncc2cc2c1[nH]c1ccccc12	none
O=S1(=O)CC(N2CCCC2)CN1Cc1cn(Cc2ccccc2)nn1 (stereo not given)	none
CC(=O)N1CCc2c(sc(NC(=O)C3CC3)c2-c2nc3ccccc3s2)C1	PRMT1 FP inh 30
CCN(C(=O)COC(=O)c1cc([N+](=O)[O-])ccc1N1CCOCC1)C1CCCCC1	UHRF1 MBD2 ctr 26
COc1ccccc1OC(=O)CCc1nc2ccccc2s1	PRMT1 FP inh 22
O=C1CCCc2oc3ccc(NS(=O)(=O)c4cccc5cccnc45)cc3c21	none
O=C(NCc1ccco1)C(=O)NCC1OCCCN1S(=O)(=O)c1ccc(Cl)cc1 (stereo not given)	none
CC(COc1ccccc1)OC(=O)Nc1ccccc1 (stereo not given)	none
O=C(CSc1nnc(-c2ccc(O)cc2)n1Cc1ccco1)c1cccs1	none
CC(C)(C)Cc1c(-c2ccc(C#N)cc2)nc2ccc(Cl)cn12	UHRF1 MBD2 ctr 21
CN(C(=O)CC1C(=O)NCCN1C/C=C/c1ccccc1)C1CCOCC1 (stereo not given)	none
Cc1cc(C)n2nc(C(=O)NCC(=O)Nc3ccc(F)c(F)c3)nc2n1	none
CCC(c1nnc(SCC(=O)NCCc2ccc(Cl)cc2Cl)o1)N(C)C (stereo not given)	PRMT1 FP inh 21
CCOC(=O)[C@H]1[C@H]2COc3ccc(OC)cc3[C@@H]2N2C(=O)[C@H](C)NC(=O)[C@@]12C	none
O=C(N/N=C/C=C\c1ccco1)c1ccccn1	none
C=CCN(CC=C)C(=S)NC(=O)c1ccc(OC)cc1	none
CCCCN(C)CCn1c(=S)[nH]c2ccc(N3CCOCC3)cc2c1=O	PRMT1 FP inh 24
CCCCN(C)c1nc(-c2ccco2)c2c(c1C#N)CC(C)(C)OC2	PRMT1 FP inh 21
CC1(C(=O)O)CCCN1C(=O)c1cc2ccccc2s1 (stereo not given)	none
O=C(CN(Cc1ccccc1)S(=O)(=O)c1ccc(F)cc1)NCc1ccccn1	none
COc1ccc(-c2nc3c(Cl)cc(C(F)(F)F)cn3c2Cc2cccc(F)c2)cc1OC	UHRF1 MBD2 ctr 24.8
CCN(CC)C(=O)C1=C(C)N(CCCN2CCCC2=O)C(=O)C(CC(=O)NCCc2ccccn2)C1 (stereo not given)	none
CC1CN(Cc2cc(=O)n3ccsc3n2)CC(C)O1 (stereo not given)	UHRF1 MBD2 ctr 21
CCN(CC(=O)Nc1ccc(NC(C)=O)cc1)C(=O)/C=C/c1ccc(C)o1	PRMT1 FP inh 24
Cc1ccc(C)c(C(=O)COc2ccc(C)nc2[N+](=O)[O-])c1	PRMT1 FP inh 21
O=C(O)c1cccc(-n2sc3ccccc3c2=O)c1	PRMT1 FP inh 93.0
CCCCN1C(=O)C(CC(=O)NCCCN(C)C)CC(C(=O)N2CCCCCC2)=C1C (stereo not given)	none
Cc1cc(Br)cn2c(Cc3ccccc3)c(-c3cccc(Br)c3)nc12	none
Cc1ccc(CNc2nc3cc(-c4ccccc4)sc3c(=O)n2C)c(C)c1	none
O=C(O)c1ccc(-c2nn3c(=O)cc(N4CCNCC4)nc3s2)cc1	none
COc1ccc(/C=C2/SC(=S)N(Cc3ccccc3)C2=O)cc1O	none
Cc1cc(Cl)cc(C)c1OCC(=O)N1CCN(c2ncccn2)CC1	none
CO[C@@]1(NC(=O)CSCC#N)C(=O)N2C(C(=O)O)=C(CSc3nnnn3C)CS[C@@H]21	UHRF1 MBD2 ctr 44
CCCC1CCC2(CCCN2CCOC(=S)Nc2ccccc2Cl)CC1 (stereo not given)	none
O=S(=O)(O)c1cccc2cccc(Nc3ccccc3)c12	PRMT1 FP inh 25
CC(C)COc1ccc(C(=O)N/N=C/c2ccoc2)cc1	UHRF1 MBD2 ctr 30
CC1=CC(=NOS(=O)(=O)c2ccc(C)cc2)CC(C)(C)C1	none
COc1cccc(/C=C2\SC(=S)N(CCCC(=O)N3CCCC3)C2=O)c1	none
CCOc1ccccc1NC(=O)COC(=O)c1nc2nccc(C)n2n1	none
Cc1nn(C)c(Cl)c1NC(=O)OCc1ccc(Cl)cc1Cl	UHRF1 MBD2 ctr 53
O=C(Nc1ccc2c(c1)OCO2)c1csc([C@@H]2C[C@H](O)[C@@H](CO)O2)n1	none
CCc1c(C)[nH]c2ccc(OC)cc2c1=S	none
CCCS(=O)(=O)Nc1c(C(=O)OC)[nH]c2ccccc12	UHRF1 MBD2 ctr 22
COc1ccccc1NS(=O)(=O)c1cc(NC(=O)c2cccs2)ccc1N1CCCC1	PRMT1 FP inh 23
CCOC(=O)C(NC(C)=O)C(=O)Nc1c(C)cccc1C (stereo not given)	none
C[C@H](CO)N1C[C@H](C)[C@@H](CN(C)C(=O)c2ccc(N3CCN(C)CC3)cc2)OCc2cnnn2CCCC1=O	none
Cc1ccc(CSc2ccc(C(=O)N3CCOCC3)cc2[N+](=O)[O-])cc1	none
Cc1ccc(S(=O)(=O)NNC(=O)c2ccncc2)cc1[N+](=O)[O-]	none
CC1(C)CC2(CC(C)(C(=O)CSc3nc4ccccc4s3)OC2=O)C(=O)O1 (stereo not given)	none
COc1ccc(NC(=O)c2ccc(NC(=O)CN(C)CC(=O)Nc3c(C)cccc3C)cc2)cc1	UHRF1 MBD2 ctr 22
COC(=O)[C@@H]1CCCN1Cc1nc(Cc2ccc(OC)c(OC)c2)no1	UHRF1 MBD2 ctr 33
CC(C)(C)n1nnnc1CN(Cc1ccco1)Cc1cc2cc3c(cc2[nH]c1=O)OCO3	PRMT1 FP inh 24
COc1ccc2[nH]c3c(C)c4ccncc4c(C)c3c2c1	MBD2 inh 33, UHRF1 MBD2 ctr 36
O=C(Nc1nnc(-c2ccc(F)cc2)s1)C1CCN(S(=O)(=O)c2ccc(Cl)cc2)CC1	none
CC(NC(=O)c1ccc(S(=O)(=O)N(C)C)cc1)c1ccc(-n2ccnc2)cc1 (stereo not given)	none
Cc1ccc(Cc2c(C3CCCCC3)nc3c4ccccc4ccn23)cc1	none
